Reference: PubChem BioAssay (NCI)
Compounds without any hit were thinned out: in the full panel of roughly 83,000, 20% have a hit.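 Step 1: grow cells in 96-well plates. Step 2: add test compound at a single concentration. Step 3: incubate 48 h. Step 4: record percent growth.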 A number with no mark means an inactive call. Calls of active or inactive are those of the source. Rule for the calls: active = growth percent below 10; inactive = the rest.

The compounds below were run on HOP-62 NSCLC (assay: NCI-60 one-dose screen, 48 h (100 = growth as untreated, 0 = no growth, -100 = all killed)). Conditions: 10 µM unless noted.

Row | SMILES | growth
1 | c1ccc2c(c1)oc1cc3sccc3nc12 | 89.5%
2 | CC1=C(C(=O)OCC2CCN(C(=O)OC(C)(C)C)CC2)[C@H](c2cccc(C#N)c2)C2=C(CC(C)(C)CC2=O)N1 | 70.3%
3 | O=C(c1nc2ccccc2[nH]1)C1C(c2ccc([N+](=O)[O-])cc2)C2CC3CCCCC3N2[C@@]12C(=O)Nc1cc(Cl)ccc12 (some centres undefined) | 41.3%
4 | Nc1ccn(C2O[C@H](CO)[C@@H](O)[C@H]2O)c(=O)n1 (some centres undefined) | 65%
5 | Nc1ccc(-n2c(=O)oc3ccc(Cl)cc3c2=O)c(Cl)c1 | -6.88% (active)
6 | CC1=C(C(=O)OCC2CCN(C(=O)OC(C)(C)C)CC2)[C@@H](c2cccc(C#N)c2)C2=C(CC(C)(C)CC2=O)N1 | 65.8%
7 | N#Cc1c(N)nc2c(c1N)C(c1ccc(F)cc1)c1ccc(N)cc1O2 (centres undefined) | 113%
8 | COc1ccc(Cn2c(Br)c3c(c2-c2cc(OC)c(OC)c(OC)c2)CCc2sc(NC(=O)c4ccc(OC)cc4)nc2-3)cc1 | 106%
9 | O=c1cc(NC2CCN(CCCc3ccccc3)CC2)c2cc(Cl)ccc2o1 | 0.321% (active)
10 | Brc1ccc(Oc2ccc(Nc3ncnc4onc(-c5ccccc5)c34)cc2)cc1 | 99.8%
11 | NNC(=O)CNC(=O)Nc1n[nH]c(=S)s1 | 100%
12 | COc1ccc(Cn2c(Br)c3c(c2-c2cc(OC)c(OC)c(OC)c2)CCc2sc(NC(C)=O)nc2-3)cc1 | 60.3%
13 | COc1ccc(/C=C2\NC(=O)NC2=O)cc1O | 108%
14 | Cc1cc2c(c(C)c1Cl)C(=O)/C(=C/c1ccco1)O2 | 96.7%
